LGR2 antag – inhibitors of bursicon-induced Drosophila LGR2 receptor cAMP signaling; HEK293 LGR2, CRE-luciferase, bursicon-stimulated, 4 h; inhibition, % at 9.99 µM; hit rate 0.35% among 380,000; AID 720647;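 active means drop in luminescence signal, shown as inhibition above about 50% in the replicate tests, limit read from the data, passing the limit was not always enough; inconclusive means probably only some replicates passing the limit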;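 further: agonist challenge used bursicon conditioned medium at about half maximal strength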
PAX8 inh HTS – lowers PAX8-driven luciferase in RMG-I cells | RMG-I TPO-luciferase reporter, SteadyGlo, 24 h | inhibition, % at 12.6 µM | hit rate 1.2% among 360,000 | AID 652154;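 active means mean replicate inhibition at least 60% with every replicate also reaching 60%; inconclusive means only one of the two criteria is met; inactive means mean below 60% and not all replicates reaching 60%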;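 further: luciferase light reporting Pax8 driven TPO promoter activity; plate controls were median of neutral control wells for no effect and mitoxantrone controls for full effect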
EWS-Fli block – EWS/Fli transcriptional activity inhibition; A673 NR0B1-luciferase reporter, viability-normalised; inhibition, % at 12.6 µM; hit rate 0.67% among 350,000; AID 651661;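 active means mean inhibition of at least 50% after viability correction, with every replicate also passing that limit; inconclusive means mean reaches 50% but only one of two replicates passes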;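 further: firefly luciferase signal divided by Alamar Blue viability fluorescence both relative to DMSO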
MITF TRPM1 inh – MITF TRPM1 promoter inhibition in SK-MEL-5 cells; hit rate 0.83% among 330,000; AID 488899; SK-MEL-5 TRPM1 promoter luciferase, 24 h; inhibition, % at 12.5 µM;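 active means mean inhibition across replicates of 60% or more, whatever share of single replicates reaches that level; inconclusive means some that reach 60%, reason not given; inactive means mean inhibition across replicates below 60%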
PGC1a acetyl inh – modulators of PGC1a acetylation; inhibition, % at 15.6 µM; U2OS PGC1a acetylation, AlphaScreen anti-acetyl-lysine; with virally co-expressed GCN5 acetyltransferase; hit rate 0.17% among 350,000;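 active means every replicate shows inhibition of at least 40%; inconclusive means mean inhibition at least 40% but some replicate below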;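 further: 0% = neutral control wells and 100% = positive control wells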
EBV LMP1 NFkB – Epstein-Barr LMP1 NF-kappaB reporter inhibition. LMP1-induced NF-kappaB luciferase reporter cells, luminescence. AID 504558. hit rate 0.69% among 350,000. inhibition, % at 12.5 µM; in the data active means inhibition above about 41%; inconclusive means no clear call, values can overlap the other calls;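 further: 0% = neutral control wells and 100% = reference inhibitor control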
The depositor's hits bear a star; ? = inconclusive; / = no result shown; ! = a repeat was not active. Most compounds without a hit are left out; they make up all but 2.2% or so of the library.

SMILES	LGR2 antag	PAX8 inh HTS	EWS-Fli block	MITF TRPM1 inh	PGC1a acetyl inh	EBV LMP1 NFkB
Cc1cc(C)c2nc(N3CCCC(C(=O)NCCCN4CCOCC4)C3)sc2c1 (configuration not stated)	/	-137	/	-32	-12	-30
C[n+]1ccn(CC(=O)c2cccs2)c1	12	8	8	-3	4	5
O=[N+]([O-])c1ccc(S(=O)(=O)CC(CN2CCCCC2)N2CCCCC2)cc1 (configuration not stated)	/	24	42	81*	-5	27
Cc1ccc(-c2nn(CC(=O)NCc3cc(-c4nn(C)c(=O)c5ccccc45)ccc3C)c(=O)c3ccccc23)cc1	/	-8	/	82*	-13	-12
Cc1cc(=O)oc2cc(OCCCC[n+]3ccccc3)ccc12	-2	-5	-26	-9	/	-14
COC(=O)C(CC#Cc1ccc2c(c1)[C@]1(C(=O)N2)[C@H](C(=O)NC[C@H](O)c2ccccc2)[C@H]2C(=O)O[C@H](c3ccccc3)[C@H](c3ccccc3)N2[C@@H]1c1ccccc1OCCO)C(=O)OC	/	101*	71*	/	/	/
CCCOc1ccc(/C=C/C(=O)O)cc1OC	8	8	-2	5	62*	-3
C[C@H](CO)N1C[C@H](C)[C@H](CN(C)Cc2ccc(C(=O)O)cc2)OCCCC[C@H](C)Oc2ccc(NC(=O)Nc3ccc4c(c3)OCO4)cc2C1=O	20	-19	-18	/	6	/
CCN1CCN(c2ncc(C(=O)Nc3cc(Cl)ccc3OC)c3ccccc23)CC1	2	/	/	2	93*	-72
CCOC(=O)/C(C#N)=C1/C(=O)N(Cc2ccccc2)c2ccccc21	23	12	35	4	73*	-14
C[C@H](CO)N1C[C@H](C)[C@@H](CN(C)S(=O)(=O)c2ccc(F)cc2)OCCCC[C@H](C)Oc2ccc(NC(=O)c3ccncc3)cc2C1=O	-11	/	3	/	-3	/
CC(C)NC(=O)Nc1cccc2c1O[C@H](CN(C)Cc1ccncc1)[C@H](C)CN([C@H](C)CO)C2=O	6	4	-12	/	-2	/
Cc1cccc(S(=O)(=O)N2CC[C@@H]3[C@H](CO)Nc4ccc(C#Cc5cccc(F)c5)cc4[C@@H]32)c1	2	-14	-8	/	-13	/
CN1C[C@@H]2[C@H](c3ccccc31)[C@@H](CO)N2C(=O)C1CCCCC1	-8	4	-3	/	-7	/
Cc1cccc(C)c1NC(=O)c1nc(S(=O)(=O)Cc2ccccc2)ncc1Cl	19	28	73*	91*	/	44*
Cc1ccc(Cl)cc1NC(=O)COC(=O)c1ccccc1O	4	10	-18	1	-6	4
CNC[C@@H]1OCCCC[C@H](C)Oc2ccc(NS(C)(=O)=O)cc2C(=O)N([C@@H](C)CO)C[C@H]1C	15	-5	-10	/	8	/
COc1ccc(/C=N/Nc2nncc3ccccc23)cc1	-61	6	67*	5	4	-4
CCS(=O)(=O)N1CCC2(CC1)CN(C(=O)Cc1ccccn1)[C@H](CO)c1[nH]c3cc(OC)ccc3c12	-12	-15	/	/	16	/
COc1ccc(NC(=O)Nc2ccc3c(c2)[C@H]2C[C@@H](CC(=O)NCc4ccccc4F)O[C@@H](CO)[C@H]2O3)cc1	12	-12	6	/	-6	/
O=C(NCCc1c[nH]c2ccccc12)c1cccnc1	/	71*	-2	-4	-23	-11
CCCN(CCC)S(=O)(=O)c1ccc(Cl)c([N+](=O)[O-])c1	84*	-5	54*	17	-19	2
Cc1ccc(CNC(=O)CSc2nc3ccsc3c(=O)n2Cc2ccccn2)cc1	12	-27	-18	-8	-3	-4
CCN(CC)CCCCNc1ncc2cc(-c3cc(OC)cc(OC)c3)c(NC(=O)NC(C)(C)C)nc2n1	16	44	36	73*	15	30
Nc1ccc(CCNc2ncnc3c2ncn3[C@@H]2O[C@H](CO)[C@@H](O)[C@H]2O)cc1	4	5	3	9	0	84*
SMILES	LGR2 antag	PAX8 inh HTS	EWS-Fli block	MITF TRPM1 inh	PGC1a acetyl inh	EBV LMP1 NFkB
C[C@@H]1CCCCO[C@H](CN(C)C(=O)Nc2ccc(C(F)(F)F)cc2)[C@@H](C)CN([C@@H](C)CO)C(=O)c2cc(NC(=O)NC3CCCCC3)ccc2O1	11	29	6	/	-1	/
COc1cccc(S(=O)(=O)N2C[C@@H]3N[C@H](C2)C3c2ccc(-c3cccc(C)c3)cc2)c1 (some centres not stated)	1	69*!	55*!	/	1	/
COC(=O)c1ccc(CN2CC(=O)N3[C@H](CO)[C@@H](c4ccc(Br)cc4)[C@@H]3C2)cc1	-3	-11	15	/	15	/
CO[C@H]1CN(C)C(=O)c2ccc(NC(C)=O)cc2OC[C@H](C)N(Cc2ccccn2)C[C@H]1C	-8	-17	-1	/	-4	/
CC(=O)Nc1ccc(-c2ccnc3c2CC(C(=O)NCc2ccccc2)O3)cc1 (configuration not stated)	-28	92*	51*	/	-52	/
C[C@@H]1CN([C@@H](C)CO)C(=O)c2cc(NC(=O)Nc3cccc4ccccc34)ccc2O[C@@H](C)CCCCO[C@H]1CN(C)C(=O)Cc1ccccc1	-9	8	7	/	3	/
COC(=O)c1cccc(NC(=O)/C=C/c2ccc([N+](=O)[O-])cc2)c1	1	-44	70*	18	/	14
CCn1c2ccccc2c2cc(NC(=O)C(C)C)ccc21	-4	/	/	-10	-13	-8
C#CCOCCOCCOCCNc1nc(N2CCN(C(=O)CCCCCCCCCCNC(=O)[C@H](CCCCN)n3cc(C)nn3)CC2)nc(N2CCN(C(=O)CCCCCCCCCCNC(=O)[C@@H]([C@H](C)CC)n3cc(CCCCCN)nn3)CC2)n1	/	/	/	105*	/	-2
O=c1[nH]cnc2c1ncn2[C@@H]1O[C@H](CO)[C@@H](O)[C@H]1O	-8	-10	-8	9	-11	80*
Cc1cccc(S(=O)(=O)N2C[C@@H]3N[C@H](C2)C3c2ccc(-c3ccncc3)cc2)c1 (some centres not stated)	-1	-8	57*!	/	0	/
CCC(=O)Nc1cc(C(=O)O)ccc1S(=O)(=O)c1ccc(C)cc1	-4	64*	-4	5	/	-3
Cc1ccc(S(=O)(=O)Nc2ccc3c(c2)C(=O)N([C@@H](C)CO)C[C@H](C)[C@H](CN(C)S(=O)(=O)c2cccs2)OCCCC[C@H](C)O3)cc1	22	49	12	/	-8	/
O=C(Nc1ccccc1)c1cc(C2CCCN(C(=O)C/C=C/c3ccccc3)C2)on1 (configuration not stated)	-40	-21	-15	/	0	/
Cc1c(C(=O)OCC(C)C)[nH]c2c1C(=O)CC(c1ccco1)C2 (configuration not stated)	-26	68*	53*	7	/	4
O=C(N/N=C/c1cc(Br)ccc1O)c1ccccc1Cl	2	13	12	51	/	51*
COc1ccc(NC(=O)Nc2ccc3c(c2)C(=O)N([C@H](C)CO)C[C@H](C)[C@H](CN(C)S(C)(=O)=O)O3)cc1	16	/	0	/	-1	/
COc1ccc2c3c(n(C)c2c1)[C@@H](CO)N(CC1CC1)CC31CN(C(C)=O)C1	-1	/	13	/	/	/

Assay outcomes from PubChem BioAssay.
